# Legend:
# Test in all cases: thermal shift delta Tm vs DMSO control; higher = stronger stabilization (binding)
# Conditions in all cases: 12.5 µM; protein concentration 2 µM
# LOC_OS04G57630-cb004 = tested on: LOC_OS04G57630-cb004
# Procedure, shortened: (§1)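 Rice kinase domain constructs, made in E. coli and purified, were placed in 96-well plates at 2 μM in 19.5 μl of 100 mM potassium phosphate pH 7.5, 150 mM NaCl, 10% glycerol and 5 × SYPRO Orange, with compound in DMSO. A temperature ramp from 25°C to 95°C at 0.05°C/s was used for differential scanning fluorimetry. The melting temperature shift is a triplicate mean compared with DMSO-only protein, derived from Boltzmann fits.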
# LOC_OS05G07850-cb002 = tested on: LOC_OS05G07850-cb002
# Procedure, shortened: as §1
# LOC_OS05G16824-cb004 = tested on: LOC_OS05G16824-cb004
# Procedure, shortened: as §1
# LOC_OS05G28520-cb001 = tested on: LOC_OS05G28520-cb001
# Procedure, shortened: as §1
# LOC_OS05G30820-cb001 = tested on: LOC_OS05G30820-cb001
# Procedure, shortened: as §1
# LOC_OS05G43570-cb004 = tested on: LOC_OS05G43570-cb004
# Procedure, shortened: as §1
# LOC_OS06G16330-cb003 = tested on: LOC_OS06G16330-cb003
# Chain of LOC_OS06G16330-cb003 (as listed by the source): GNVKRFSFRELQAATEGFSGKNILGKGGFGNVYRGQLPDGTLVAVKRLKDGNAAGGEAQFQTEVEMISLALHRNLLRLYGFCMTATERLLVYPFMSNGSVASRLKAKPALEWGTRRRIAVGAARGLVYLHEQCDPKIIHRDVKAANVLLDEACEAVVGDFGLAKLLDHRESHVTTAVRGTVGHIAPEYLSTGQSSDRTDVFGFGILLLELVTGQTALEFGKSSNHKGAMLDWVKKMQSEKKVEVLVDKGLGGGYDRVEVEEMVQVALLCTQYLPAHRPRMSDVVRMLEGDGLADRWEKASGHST
# Procedure, shortened: as §1
# LOC_OS06G22820-cb001 = tested on: T1, LOC_OS06G22820-cb001
# T1 sequence (whole entry): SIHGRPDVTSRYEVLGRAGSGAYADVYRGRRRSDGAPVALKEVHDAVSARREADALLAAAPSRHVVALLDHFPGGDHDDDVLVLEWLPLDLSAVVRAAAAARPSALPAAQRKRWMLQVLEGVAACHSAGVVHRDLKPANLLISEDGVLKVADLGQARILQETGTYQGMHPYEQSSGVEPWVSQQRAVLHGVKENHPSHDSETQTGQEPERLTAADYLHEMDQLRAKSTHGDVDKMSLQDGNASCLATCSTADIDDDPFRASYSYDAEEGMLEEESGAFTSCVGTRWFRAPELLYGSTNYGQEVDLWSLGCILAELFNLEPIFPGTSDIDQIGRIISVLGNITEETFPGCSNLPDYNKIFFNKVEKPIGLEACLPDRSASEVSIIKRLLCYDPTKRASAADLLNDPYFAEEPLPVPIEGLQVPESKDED
# Procedure, shortened: as §1
# LOC_OS07G06570-cb004 = tested on: LOC_OS07G06570-cb004
# Procedure, shortened: as §1
# LOC_OS07G07230-cb001 = tested on: LOC_OS07G07230-cb001
# Procedure, shortened: as §1
# 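Also: purified Escherichia coli-expressed rice kinase domain construct.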
Structure (SMILES),thermal shift delta Tm (LOC_OS04G57630-cb004),thermal shift delta Tm (LOC_OS05G07850-cb002),thermal shift delta Tm (LOC_OS05G16824-cb004),thermal shift delta Tm (LOC_OS05G28520-cb001),thermal shift delta Tm (LOC_OS05G30820-cb001),thermal shift delta Tm (LOC_OS05G43570-cb004),thermal shift delta Tm (LOC_OS06G16330-cb003),thermal shift delta Tm (LOC_OS06G22820-cb001),thermal shift delta Tm (LOC_OS07G06570-cb004),thermal shift delta Tm (LOC_OS07G07230-cb001)
C[C@@H](N)c1ccc(C(=O)Nc2ccnc3[nH]ccc23)cc1,0.16 °C,3.37 °C,-0.56 °C,0.67 °C,0.3 °C,0.84 °C,2.93 °C,0.59 °C,0.72 °C,-0.1 °C
CCNC(=O)Nc1ccc(-c2nc(N3CCOC[C@@H]3C)c3c(n2)C(C)(C)S(=O)(=O)C3)cc1,-0.03 °C,1.34 °C,0.19 °C,0.25 °C,0.2 °C,0.77 °C,-0.15 °C,0.67 °C,1.9 °C,0.66 °C
Cc1cc(CN2CCN(c3c(Br)cnc4nc(-c5ccc(N6CCN(C)CC6)cc5)[nH]c34)CC2)no1,1.11 °C,8.75 °C,3.92 °C,1.16 °C,0.38 °C,0.18 °C,5.31 °C,0.11 °C,1.11 °C,1.28 °C
CCN(CC)CCNC(=O)c1c(C)[nH]c(/C=C2\C(=O)Nc3ccc(F)cc32)c1C [Sunitinib],4.01 °C,8.4 °C,12.1 °C,2.16 °C,0.86 °C,0.55 °C,8.31 °C,0.22 °C,0.72 °C,0.24 °C
CN1CC[C@H](c2c(O)cc(O)c3c(=O)cc(-c4ccccc4Cl)oc23)[C@H](O)C1 [Flavopiridol (Alvocidib)],0.36 °C,5.16 °C,2.71 °C,-0.27 °C,0.85 °C,0.07 °C,3.19 °C,1.43 °C,0.96 °C,0 °C
CNC(=O)c1cc(COc2nnc(Nc3ccc(Cl)cc3)c3ccoc23)ccn1 [Telatinib],0.3 °C,0.35 °C,-3.58 °C,0.37 °C,0.56 °C,0.21 °C,-0.23 °C,0.39 °C,0.17 °C,0.1 °C
COc1c(C)c(C(=O)c2ccc(N)c(C(=O)O)c2)n2ccccc12,0.19 °C,0.78 °C,-2.73 °C,0.86 °C,0.51 °C,0.58 °C,-0.18 °C,0.47 °C,1.2 °C,0.36 °C
COc1cc(-c2cc(-c3ccc(N4CCNCC4)cc3)cnc2C)cc(OC)c1OC,0.42 °C,3.83 °C,0.31 °C,0.5 °C,0.25 °C,0.17 °C,2.03 °C,0.21 °C,0.35 °C,0.01 °C
Cn1ncc(Cl)c1-c1cc(C(=O)N[C@H](CN)Cc2cccc(F)c2)sc1Cl,-0.03 °C,0.66 °C,-1.28 °C,0.54 °C,0.43 °C,0.61 °C,0.52 °C,0.88 °C,1.37 °C,0.28 °C
C=CC(=O)Nc1cc(Nc2nccc(-c3cn(C)c4ccccc34)n2)c(OC)cc1N(C)CCN(C)C [Osimertinib (AZD9291)],0.2 °C,13.5 °C,-1.95 °C,0.53 °C,0.54 °C,0.3 °C,5.5 °C,0.25 °C,1.03 °C,0.47 °C
C#Cc1cccc(Nc2ncnc3cc(OCCOC)c(OCCOC)cc23)c1 [Erlotinib],0.41 °C,8.18 °C,-4.3 °C,0.22 °C,0.36 °C,-0.04 °C,3.38 °C,0.08 °C,0.67 °C,-0.73 °C

# Reference: the supplement of paper PMC9694430
